Results filed as inconclusive are left out. Active and inactive are the calls of the source. How the source made its calls: active means hit-call score of the fitted dose curve at least 0.9, where 1 is the maximum; inconclusive means response in the unintended direction; inactive means score below 0.9.
Assays:
[1] = Tanguay_ZF_120hpf_SNOU_legacy: (Legacy) Oregon State University Tanguay Lab 120 Hour Post-fertilization zebrafish Assay for Snout Malformation (AID 2283637)
Outline: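 Binary brightfield scoring of snout malformation at 120 hpf. Dechorionated 5D wild-type embryos, one per well, static exposure from 6 hpf at 28C, sealed and dark; final DMSO 0.64% (vol/vol), DMSO as baseline; 5uM trimethyltin chloride positive control.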

[2] = Tanguay_ZF_120hpf_JAW_legacy: (Legacy) Oregon State University Tanguay Lab 120 Hour Post-fertilization zebrafish Assay for Jaw Malformation (AID 2283638);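 on AC50: active means more embryos with jaw malformation than DMSO controls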
Outline: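 Steps: dechorionate 4 hpf embryos (pronase); plate 1/well at 6 hpf; add test chemical, 0.64% DMSO final; seal, cover, hold at 28C statically to 120 hpf; score jaw defect presence/absence microscopically. Dead embryos not scored.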

[3] = Tanguay_ZF_120hpf_OTIC_legacy: (Legacy) Oregon State University Tanguay Lab 120 Hour Post-fertilization zebrafish Assay for Otic Vesicle Malformation (AID 2283639)
Outline: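 Wild-type zebrafish larvae, whole-embryo exposure from early stage to 120 hpf at 28C. Binary brightfield scoring of otic vesicle morphology, fitted in the positive direction against the DMSO baseline.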

[4] = Tanguay_ZF_120hpf_PE_legacy: (Legacy) Oregon State University Tanguay Lab 120 Hour Post-fertilization zebrafish Assay for Pericardial Edema (AID 2283640);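 on AC50: potency for increased incidence of pericardial edema versus DMSO baseline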
Outline: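 Embryos from wild-type 5D adults were staged, then dosed in 0.64% DMSO. They were kept sealed in the dark at 28C until 120 hpf. Pericardial edema was then recorded as present or absent.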

[5] = Tanguay_ZF_120hpf_BRAI_legacy: (Legacy) Oregon State University Tanguay Lab 120 Hour Post-fertilization zebrafish Assay for Brain Malformation (AID 2283641)
Outline: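 Wild-type 5D larvae, static waterborne exposure to 120 hpf, 28C, 0.64% v/v DMSO. Brightfield scoring of brain defects, binary; dead embryos excluded. Positive ctrl 5uM trimethyltin chloride.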

[6] = Tanguay_ZF_120hpf_SOMI_legacy: (Legacy) Oregon State University Tanguay Lab 120 Hour Post-fertilization zebrafish Assay for Somite Malformation (AID 2283647)
Outline: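 Read-out: presence or absence of somite malformation in 120 hpf larvae, gain-of-signal relative to DMSO baseline. Embryos lacked chorion (pronase, 4 hpf) and were exposed statically from 6 hpf at 28C; dead larvae not scored.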

[7] = Tanguay_ZF_120hpf_PFIN_legacy: (Legacy) Oregon State University Tanguay Lab 120 Hour Post-fertilization zebrafish Assay for Pectoral Fin Malformation (AID 2283648);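 further: each larva judged yes or no for fin defect by brightfield with dead larvae skipped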
Outline: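 Binary pectoral fin malformation call at 120 hpf by brightfield microscopy; 5D wild-type zebrafish, chorion removed at 4 hpf, one embryo per well from 6 hpf, static exposure at 28C; DMSO (0.64% final) as baseline.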

[8] = Tanguay_ZF_120hpf_CFIN_legacy: (Legacy) Oregon State University Tanguay Lab 120 Hour Post-fertilization zebrafish Assay for Caudal Fin Malformation (AID 2283649)
Outline: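 Binary presence or absence of caudal fin malformation at 120 hpf, read by brightfield microscopy, with DMSO as baseline. Larvae came from 5D wild-type embryos exposed statically from 6 hpf at 28C after pronase dechorionation.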

[9] = Tanguay_ZF_120hpf_PIG_legacy: (Legacy) Oregon State University Tanguay Lab 120 Hour Post-fertilization zebrafish Assay for Pigmentation Malformation (AID 2283650);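 further: dechorionated Tropical 5D zebrafish embryos exposed singly from 6 to 120 hpf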
Outline: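 Brightfield scoring of pigmentation malformation at 120 hpf, recorded as binary present/absent per larva. Exposure: dechorionated 5D wild-type embryos, one per well, static from 6 hpf at 28C, final DMSO 0.64% (vol/vol). Dead embryos not scored.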

[10] = Tanguay_ZF_120hpf_CIRC_legacy: (Legacy) Oregon State University Tanguay Lab 120 Hour Post-fertilization zebrafish Assay for Circulatory Malformation (AID 2283651)
Outline: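 Binary circulatory-malformation call at 120 hpf via brightfield imaging, relative to DMSO controls. Embryos (5D strain, chorion removed) received static, light-shielded exposure at 28C.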

[11] = Tanguay_ZF_120hpf_TRUN_legacy: (Legacy) Oregon State University Tanguay Lab 120 Hour Post-fertilization zebrafish Assay for Truncated Body (AID 2283655)
Outline: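 Truncated body is recorded as a binary endpoint at 120 hpf by brightfield imaging of wild-type 5D larvae. Exposure runs statically from 6 hpf at 28C with 0.64% DMSO; embryos dying earlier are not scored.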

[12] = Tanguay_ZF_120hpf_NC_legacy: (Legacy) Oregon State University Tanguay Lab 120 Hour Post-fertilization zebrafish Assay for Notochord and Tail Malformation (AID 2283656)
Outline: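 Binary notochord-distortion calls, made by brightfield inspection, form the read-out; activity is fitted in the positive direction against DMSO. Exposure ran statically from 6 to 120 hpf at 28C with 0.64% DMSO.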

[13] = Tanguay_ZF_120hpf_TR_legacy: (Legacy) Oregon State University Tanguay Lab 120 Hour Post-fertilization zebrafish Assay for Touch Response (AID 2283667)
Outline: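 Binary touch-response call at 120 hpf, analysed as gain of signal versus DMSO baseline. Wild-type 5D larvae, static exposure at 28C, 0.64% DMSO final; 5uM trimethyltin chloride as positive control.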

[14] = Tanguay_ZF_120hpf_SWIM_legacy: (Legacy) Oregon State University Tanguay Lab 120 Hour Post-fertilization zebrafish Assay for Swim Bladder Malformation (AID 2283654);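 further: swim bladder malformation in each larva scored yes or no under brightfield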
Outline: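 Tropical 5D embryos dechorionated at 4 hpf; 1 embryo/well from 6 hpf; static, sealed, dark exposure at 28C until 120 hpf; final DMSO 0.64%; 5uM trimethyltin chloride positive control; swim bladder defect recorded yes/no; dead embryos not scored.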

[15] = system: Thyroperoxidase (TPO), gene 54314; assay: CCTE_Simmons_AUR_rTPO: CCTE's Amplex UltraRed Assay for Thyroperoxidase (TPO) Inhibition, Simmons Lab (AID 2283662);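 further: potency for loss of signal meaning inhibition of peroxidase activity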
Outline: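 Rat thyroid microsomal TPO + 25 uM AUR in 200 mM K phosphate; cpd 5 nM–87.5 uM [final], 8 conc, 0.5% DMSO; 300 uM H2O2 starts rxn; 37C dark 30 min; endpoint FI 544/590 nm; n=3.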

[16] = CCTE_Simmons_CellTiterGLO_HEK293T: Viability Assessment in CCTE's Assays for Thyroperoxidase (TPO) Inhibition, Simmons Lab (AID 2283665);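 further: cells exposed to compound for 24 h before readout; actives reduce ATP signal below DMSO vehicle meaning cytotoxicity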
Outline: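 ATP depletion measured in HEK293T cells after 24 h dosing (8 concentrations, 5 nM–87.5 uM final; DMSO 0.5%) using CellTiter-Glo luminescence; curves fit for loss of signal against DMSO baseline.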

Measured: AC50

Fc1ccccc1[C@@H](F)COC1CCC(Nc2ncnc3[nH]ncc23)CC1 (stereo not given in full)
active: [2] 38000 nM | [4] 34900 nM
not listed: [14] | [15] | [16]
inactive: all other assays above

Cc1ccc(C)c(O)c1
not listed: [15] | [16]
inactive: all other assays above

CCC(C)(C)C(=O)O[C@H]1C[C@@H](C)C=C2C=C[C@H](C)[C@H](CC[C@@H]3C[C@@H](O)CC(=O)O3)[C@H]21
active: [1] 796 nM | [2] 766 nM | [3] 747 nM | [4] 640 nM | [5] 645 nM | [7] 652 nM | [9] 666 nM | [15] 43800 nM | [16] 43800 nM | [13] 664 nM
inactive: [6] | [8] | [10] | [11] | [12]

CC(C)CCO
not listed: [15] | [16]
inactive: all other assays above

CCCCC(CC)COC(=O)c1ccc(C(=O)OCC(CC)CCCC)cc1 (stereo not given)
not listed: [14] | [15] | [16]
inactive: all other assays above

CC(=O)c1ccc2c(c1)[C@H](NC(=O)c1ccc(F)cc1)[C@@H](O)C(C)(C)O2
not listed: [12] | [15] | [16]
inactive: all other assays above

CCn1nc(Cc2ccccc2)cc1C1CCN(C[C@H]2C[C@H](N(C)[C@@H](C(=O)O)C(C)C)C[C@@H]2c2cccc(F)c2)CC1
active: [15] 30700 nM | [16] 42800 nM
not listed: [14]
inactive: all other assays above

CC(C)=CCC/C(C)=C/CO
active: [8] 31600 nM
not listed: [14] | [15] | [16]
inactive: all other assays above
